From PubChem BioAssay (NCI)
This is part of a sample that, as a whole, favours compounds with a hit. Of some 79,000 tested, about 15% had one in any assay. Active and inactive are the calls of the source. Rule as the data show it: active = growth inhibition above about 70%; inactive = the rest.

What was measured:
[1] = NCI Yeast Anticancer Drug Screen. Data for the rad52 strain (AID 147);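 also: 0% = growth of vehicle-treated control cultures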; conditions: S. cerevisiae rad52 mutant growth inhibition, stronger effect = higher value
How it was run: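 Compounds are applied to a genetically defined yeast strain lacking normal DNA damage repair, and inhibition of growth is expressed relative to cultures given vehicle only.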

[2] = NCI Yeast Anticancer Drug Screen. Data for the wt1 strain (AID 149);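 also: 0% = growth of vehicle-treated wt1 cultures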; conditions: S. cerevisiae wt1 strain (SPY 50644) growth inhibition, stronger effect = higher value
How it was run: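 Compounds are added to wt1 yeast cultures. Growth is then measured. Inhibition is expressed relative to vehicle-treated controls.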

[3] = NCI Yeast Anticancer Drug Screen. Data for the rad50EPP+ strain (AID 151);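 also: 0% = growth of vehicle-treated control cultures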; conditions: S. cerevisiae rad50 mutant strain, stronger effect = higher value
How it was run: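 Compounds were applied to the rad50EPP+ yeast strain, which bears a defined DNA repair alteration, and growth inhibition was determined relative to vehicle-treated cultures.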

[4] = NCI Yeast Anticancer Drug Screen. Data for the rad50 strain (AID 155);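 also: 0% = growth of vehicle-only cultures of the same strain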; conditions: S. cerevisiae rad50 strain growth inhibition, stronger effect = higher value
How it was run: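 Inhibition values express reduced yeast growth in compound-treated cultures relative to vehicle-treated controls.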

[5] = NCI Yeast Anticancer Drug Screen. Data for the mec2-1 strain (AID 157); conditions: S. cerevisiae mec2-1 strain, stronger effect = higher value
How it was run: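 Strain: mec2-1 (DNA repair/cell cycle alteration). Compound exposure, then growth measured; inhibition expressed relative to vehicle.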

[6] = NCI Yeast Anticancer Drug Screen. Data for the rad14 strain (AID 159);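 also: 0% = growth of vehicle-treated control cultures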; conditions: S. cerevisiae rad14 strain growth inhibition, stronger effect = higher value
How it was run: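 A mutant yeast strain defective in DNA damage repair is treated with compound; inhibition of its growth is scored against untreated, vehicle-exposed cultures.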

[7] = NCI Yeast Anticancer Drug Screen. Data for the sgs1 mgt1 strain (AID 161);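 also: 0% = growth of cultures given vehicle only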; conditions: S. cerevisiae sgs1 mgt1 strain, stronger effect = higher value
How it was run: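 Mutant yeast exposed to compound; growth scored against vehicle-only wells.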

[8] = at 5.0 µM (retest, dose inferred, filed as 0.5)
[9] = at 50.0 µM (retest, dose inferred, filed as 5.0)

Measured: growth inhibition

O=S(=O)(N/N=C/c1cccc(Cl)c1)c1ccccc1
active: [1]; at 33.0 µM 88% | [1]; at 100.0 µM 99% | [2]; at 100.0 µM 99% | [4]; at 33.0 µM 87% | [4]; [9] 92% | [4]; at 50.0 µM 89.9% | [4]; at 100.0 µM 98% | [5]; at 100.0 µM 91% | [6]; at 33.0 µM 73% | [6]; at 100.0 µM 99% | [7]; [9] 86%
inactive: [1]; at 1.2 µM -4% | [1]; at 3.7 µM -3% | [1]; at 11.0 µM 8% | [2]; at 1.2 µM 0% | [2]; at 3.7 µM 4% | [2]; at 11.0 µM 3% | [2]; at 33.0 µM 65% | [3]; at 1.2 µM 4% | [3]; at 3.7 µM 8% | [3]; at 11.0 µM 18% | [3]; at 33.0 µM 18% | [3]; at 100.0 µM 25% | [4]; at 1.2 µM -1% | [4]; at 3.7 µM -1% | [4]; [8] -14% | [4]; at 11.0 µM 7% | [5]; at 1.2 µM -3% | [5]; at 3.7 µM 4% | [5]; [8] -18% | [5]; at 11.0 µM 13% | [5]; at 33.0 µM 54% | [5]; [9] 66% | [5]; at 50.0 µM 55.5% | [6]; at 1.2 µM -7% | [6]; at 3.7 µM -6% | [6]; at 11.0 µM -1% | [7]; [8] -1% | [7]; at 50.0 µM 63.7%
